Measurements: PubChem BioAssay (EPA / NIEHS)
Several values for one entry are separate records, joined by “and”; a condition that tells them apart may be missing. Identical values can stand only once. Results filed as inconclusive are left out. More than one record can exist for a structure, and the calls need not agree. Activity calls are given as the source filed them. How the source made its calls, unless noted: active means hit-call score of the fitted dose curve at least 0.9, where 1 is the maximum; inactive means score below 0.9.

Assays:
[1] = molecular target: Myc proto-oncogene protein (Homo sapiens) (UniProt P01106); assay: ATG_Myc_CIS: Attagene CIS-FACTORIAL HepG2 Assay for human Myelocytomatosis (Myc) Proto-Oncogene Transcription Factor (AID 2282990); settings: HepG2, Attagene cis-reporter transcription factor activity; actives raise or lower the signal
In short: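 DMSO-normalised, bidirectionally fitted reporter mRNA signal. HepG2 cells transfected with cis reporter constructs, treated 24 h; transcripts detected by RT-PCR, 6-FAM primer extension and CE.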

[2] = ATG_NF_kB_CIS: Attagene CIS-FACTORIAL HepG2 Assay for human Nuclear Factor Kappa B (NF-kB) (AID 2282991); settings: HepG2 Attagene cis-factorial NF-kB reporter mRNA; actives raise or lower the signal
In short: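 HepG2, transient multi-reporter transfection, cis promoter elements (endogenous TFs). 24 h exposure. Total RNA → RT → PCR → 6-FAM label → HpaI → CE. Gain/loss vs DMSO.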

[3] = ATG_NRF2_ARE_CIS: Attagene CIS-FACTORIAL HepG2 Assay for human Nuclear Factor Erythroid 2 Related Factor 2 (NFR2) response to Antioxidant Response Elements (ARE) (AID 2282992); settings: HepG2 Attagene ARE/NRF2 reporter, transcription factor activity; actives raise or lower the signal;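 on AC50: reporter mRNA level measured by RT-PCR and capillary electrophoresis fluorescence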
In short: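 Endogenous transcription factor activity in human liver HepG2 cells is tracked via a cis-element-driven reporter within a multiplexed set. mRNA induction is read by RT-PCR and capillary electrophoresis after 24 h, with DMSO as baseline.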

[4] = ATG_Oct_MLP_CIS: Attagene CIS-FACTORIAL HepG2 Assay for human Octamer-Binding Transcription Factor (Oct) (AID 2282993); settings: HepG2 Attagene cis-factorial Oct reporter, mRNA; actives raise or lower the signal
In short: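 Read-out: reporter mRNA via RT-PCR plus capillary electrophoresis of 6-FAM-labelled fragments. Transiently transfected HepG2, 24 h exposure, endogenous TF activity on cis elements. Gain or loss of signal fitted relative to DMSO.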

[5] = BSK_3C_TissueFactor: BioMAP Diversity Plus: 3C Assay for Tissue Factor Biomarker Activity (AID 2282997); settings: BioMAP 3C HUVEC, tissue factor biomarker readout; actives raise or lower the signal
In short: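 After a 24 h chemical exposure of primary human umbilical vein endothelial cells, Tissue Factor levels were quantified by ELISA.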

[6] = BSK_3C_uPAR: BioMAP Diversity Plus: 3C Assay for Urokinase-type plasminogen activator receptor (uPAR) Biomarker Activity (AID 2282998); settings: BioMAP 3C HUVEC, uPAR biomarker ELISA; actives raise or lower the signal
In short: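 HUVEC primary cells; 24 h post-dose; uPAR by ELISA; gain or loss of signal fitted bidirectionally vs DMSO baseline.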

[7] = BSK_4H_Eotaxin3: BioMAP Diversity Plus: 4H Assay for Eotaxin 3 Biomarker Activity (AID 2283000); settings: primary human endothelial cells (HUVEC); actives raise or lower the signal
In short: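 Chemicals were added to human umbilical vein endothelium cultures, and Eotaxin-3 was quantified by ELISA at 24 h. Values were derived by bidirectional fitting with DMSO serving as negative control and activity baseline.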

[8] = molecular target: human Peroxisome Proliferator-activated Receptor alpha (PPARa), PPARA (gene 5465) (UniProt Q07869); assay: ATG_PPARa_TRANS: Attagene TRANS-FACTORIAL HepG2 Assay for human Peroxisome Proliferator-activated Receptor alpha (PPARa) (AID 2283001; active means hit-call score of the fitted dose curve at least 0.9, where 1 is the maximum;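 on AC50: potency for gain of reporter signal over DMSO so agonist or activator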)
In short: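 Exposure: 24 h, transiently transfected HepG2 cells. Endpoint: GAL4-UAS reporter mRNA, RT-PCR with capillary electrophoresis fluorescence. Baseline: DMSO; increases fitted.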

[9] = molecular target: human Peroxisome Proliferator-activated Receptor delta (PPARd), PPARD (gene 5467) (UniProt Q03181); assay: ATG_PPARd_TRANS: Attagene TRANS-FACTORIAL HepG2 Assay for human Peroxisome Proliferator-activated Receptor delta (PPARd) (AID 2283002; active means hit-call score of the fitted dose curve at least 0.9, where 1 is the maximum)
In short: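 Measured quantity: GAL4-UAS reporter transcript induction in HepG2 after 24 h chemical dosing, with NR-Gal4 chimeras supplied by transient transfection. Detection by RT-PCR and capillary electrophoresis; upward fit against DMSO.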

[10] = BSK_3C_Proliferation: Cell Proliferation Assessment in the BioMAP Diversity Plus: 3C Assay (AID 2283006); settings: primary human endothelial cells (HUVEC);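 on AC50: potency may reflect either rise or fall in cell number versus DMSO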
In short: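 HUVEC, sub-confluent; 48 h chemical exposure; 10% TCA fix, 0.1% SRB stain, A560 total protein. Gain or loss of signal fitted both directions vs DMSO control.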

[11] = molecular target: Nuclear receptor subfamily 1 group I member 2 (Homo sapiens) (UniProt O75469); assay: ATG_PXR_TRANS: Attagene TRANS-FACTORIAL HepG2 Assay for human Pregnane X Receptor (PXR) (AID 2283008; active means hit-call score of the fitted dose curve at least 0.9, where 1 is the maximum)
In short: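 HepG2 transfected (FuGene 6) with GAL4-UAS reporter units + PXR-Gal4 chimera; dosed 24 h. Total RNA → oligo(dT) RT → PCR → 6-FAM primer extension → HpaI cut → CE. Gain-of-signal vs DMSO.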

[12] = molecular target: Cellular tumor antigen p53 (Homo sapiens) (UniProt P04637); assay: ATG_p53_CIS: Attagene CIS-FACTORIAL HepG2 Assay for human p53 Transcription Factor (AID 2282994); settings: HepG2 p53 cis-element reporter, Attagene mRNA; actives raise or lower the signal
In short: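 Steps: transfect HepG2 with multiplexed cis reporter constructs; dose chemicals 24 h; extract RNA, reverse-transcribe, PCR-amplify reporter sequences; FAM-label, HpaI-digest, resolve fragments by CE. Activity fitted both directions relative to DMSO.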

[13] = BSK_3C_VCAM1: BioMAP Diversity Plus: 3C Assay for Vascular cell adhesion molecule 1 (VCAM1) Biomarker Activity (AID 2282999); settings: BioMAP 3C HUVEC, VCAM1 ELISA, cytokine-stimulated; actives raise or lower the signal
In short: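 Vascular primary endothelium (human umbilical vein) was exposed to chemicals and assayed 24 h later. VCAM-1 levels came from ELISA, with DMSO serving as baseline for bidirectional fitting.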

[14] = molecular target: human Retinoic Acid Receptor beta (RARb), RARB (gene 5915) (UniProt P10826); assay: ATG_RARb_TRANS: Attagene TRANS-FACTORIAL HepG2 Assay for human Retinoic Acid Receptor beta (AID 2283004; active means hit-call score of the fitted dose curve at least 0.9, where 1 is the maximum)
In short: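 Transient transfection of HepG2 with multiple reporter units → chemical dosing, 24 h → total RNA isolation → RT with oligo(dT) → reporter-specific PCR, 6-FAM primer extension, HpaI digest → capillary electrophoresis. Positive direction vs DMSO control.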

[15] = molecular target: Peroxisome proliferator-activated receptor gamma (Homo sapiens) (UniProt P37231); assay: ATG_PPARg_TRANS: Attagene TRANS-FACTORIAL HepG2 Assay for human Peroxisome Proliferator-activated Receptor-gamma (PPARg) (AID 2283007; active means hit-call score of the fitted dose curve at least 0.9, where 1 is the maximum)
In short: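 Multiplexed reporter transcription units in HepG2, 24 h dosing, reporter transcripts quantified by fluorescent RT-PCR and capillary electrophoresis. Increase over DMSO scored.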

[16] = molecular target: human Retinoic Acid Receptor gamma (RARg), RARG (gene 5916) (UniProt P13631); assay: ATG_RARg_TRANS: Attagene TRANS-FACTORIAL HepG2 Assay for human Retinoic Acid Receptor gamma (RARg) (AID 2283009; active means hit-call score of the fitted dose curve at least 0.9, where 1 is the maximum)
In short: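 Readout: reporter transcript levels via RT-PCR, 6-FAM primer-extension labelling, HpaI digestion and capillary electrophoresis. Cells: HepG2 carrying transfected RARg-GAL4 chimera plus UAS reporter set. Dosing 24 h; DMSO negative control.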

[17] = molecular target: human RAR-related Orphan Receptor beta (RORb), RORB (gene 6096) (UniProt Q92753); assay: ATG_RORb_TRANS: Attagene TRANS-FACTORIAL HepG2 Assay for human RAR-related Orphan Receptor beta (RORb) (AID 2283010; active means hit-call score of the fitted dose curve at least 0.9, where 1 is the maximum)
In short: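 HepG2, transient MRTU transfection (GAL4-UAS reporters, exogenous NR-Gal4 chimeras); 24 h compound exposure; total RNA → RT-PCR → 6-FAM primer extension → HpaI digest → CE fluorescence. Positive direction vs DMSO baseline.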

[18] = molecular target: Retinoic acid receptor RXR-alpha (Homo sapiens) (UniProt P19793); assay: ATG_RXRa_TRANS: Attagene TRANS-FACTORIAL HepG2 Assay for human Retinoid X Receptor alpha (RXRa) (AID 2283012; active means hit-call score of the fitted dose curve at least 0.9, where 1 is the maximum)
In short: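 Read-out: fluorescent reporter-transcript fragments quantified by capillary electrophoresis after RT-PCR. Transiently transfected HepG2 cells carrying GAL4-UAS reporters and NR-GAL4 chimeras were exposed to chemical for 24 h; activity scored as increase over DMSO.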

[19] = read-out: Intercellular Adhesion Molecule 1 (ICAM1), ICAM1 (gene 3383); assay: BSK_3C_ICAM1: BioMAP Diversity Plus: 3C Assay for Intercellular Adhesion Molecule 1 (ICAM1) Biomarker Activity (AID 2283003); settings: primary human endothelial cells (HUVEC); actives raise or lower the signal
In short: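 ELISA read-out of ICAM-1; HUVEC (primary human), 3C system, 24 h post-dosing; bidirectional fit vs DMSO baseline.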

[20] = molecular target: Retinoic acid receptor alpha (Homo sapiens) (UniProt P10276); assay: ATG_RARa_TRANS: Attagene TRANS-FACTORIAL HepG2 Assay for human Retinoic Acid Receptor alpha (RARa) (AID 2283005; active means hit-call score of the fitted dose curve at least 0.9, where 1 is the maximum)
In short: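 HepG2 cells transiently transfected with multiple reporter units expressing chimeric RARα-GAL4 fusion, with GAL4-UAS-driven reporters. After 24 h compound exposure, reporter mRNA induction quantified by RT-PCR and capillary electrophoresis with fluorescent labeling; gain-of-signal fitted relative to DMSO control.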

Measured: AC50

Chain of Myc proto-oncogene protein (Homo sapiens) (P01106 whole entry, looked up): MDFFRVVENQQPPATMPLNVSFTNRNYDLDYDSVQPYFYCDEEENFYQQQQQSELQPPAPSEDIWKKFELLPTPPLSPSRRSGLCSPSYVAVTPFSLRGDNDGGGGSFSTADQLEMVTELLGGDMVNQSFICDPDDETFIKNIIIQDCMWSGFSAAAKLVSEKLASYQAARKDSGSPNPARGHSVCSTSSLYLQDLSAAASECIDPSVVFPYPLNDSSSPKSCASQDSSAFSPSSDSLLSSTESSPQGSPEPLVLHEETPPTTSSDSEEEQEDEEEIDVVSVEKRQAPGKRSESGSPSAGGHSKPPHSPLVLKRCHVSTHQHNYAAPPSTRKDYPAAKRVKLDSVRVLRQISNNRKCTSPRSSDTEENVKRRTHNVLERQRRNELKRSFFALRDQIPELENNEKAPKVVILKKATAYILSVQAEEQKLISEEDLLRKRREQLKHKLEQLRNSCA
Chain of Cellular tumor antigen p53 (Homo sapiens) (P04637 whole entry, looked up, the tested form may be a part): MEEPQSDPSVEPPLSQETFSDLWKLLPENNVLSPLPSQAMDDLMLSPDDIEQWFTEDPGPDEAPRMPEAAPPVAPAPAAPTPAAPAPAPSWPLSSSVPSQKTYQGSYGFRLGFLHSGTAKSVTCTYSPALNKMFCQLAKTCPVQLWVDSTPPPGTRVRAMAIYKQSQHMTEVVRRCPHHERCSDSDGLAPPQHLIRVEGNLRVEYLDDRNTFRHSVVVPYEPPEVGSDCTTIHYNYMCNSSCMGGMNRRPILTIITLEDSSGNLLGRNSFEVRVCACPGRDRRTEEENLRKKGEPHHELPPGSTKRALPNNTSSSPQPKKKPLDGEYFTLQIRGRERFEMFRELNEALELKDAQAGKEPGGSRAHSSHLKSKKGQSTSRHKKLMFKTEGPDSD
Chain of Retinoic acid receptor RXR-alpha (Homo sapiens) (P19793 whole entry, looked up, the tested form may be a part): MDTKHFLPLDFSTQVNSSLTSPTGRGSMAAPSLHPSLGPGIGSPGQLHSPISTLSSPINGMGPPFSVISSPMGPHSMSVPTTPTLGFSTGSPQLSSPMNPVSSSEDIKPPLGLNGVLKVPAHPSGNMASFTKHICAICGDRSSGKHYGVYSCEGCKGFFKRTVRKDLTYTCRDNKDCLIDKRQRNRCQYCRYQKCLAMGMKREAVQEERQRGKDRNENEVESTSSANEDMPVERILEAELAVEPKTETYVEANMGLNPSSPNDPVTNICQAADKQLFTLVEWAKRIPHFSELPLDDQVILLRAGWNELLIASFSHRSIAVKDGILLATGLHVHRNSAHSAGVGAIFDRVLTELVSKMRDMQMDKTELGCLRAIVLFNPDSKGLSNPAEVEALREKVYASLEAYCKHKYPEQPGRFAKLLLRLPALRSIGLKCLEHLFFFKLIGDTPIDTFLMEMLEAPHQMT
Chain of human Retinoic Acid Receptor gamma (RARg), RARG (gene 5916) (P13631 whole entry, looked up, the tested form may be a part): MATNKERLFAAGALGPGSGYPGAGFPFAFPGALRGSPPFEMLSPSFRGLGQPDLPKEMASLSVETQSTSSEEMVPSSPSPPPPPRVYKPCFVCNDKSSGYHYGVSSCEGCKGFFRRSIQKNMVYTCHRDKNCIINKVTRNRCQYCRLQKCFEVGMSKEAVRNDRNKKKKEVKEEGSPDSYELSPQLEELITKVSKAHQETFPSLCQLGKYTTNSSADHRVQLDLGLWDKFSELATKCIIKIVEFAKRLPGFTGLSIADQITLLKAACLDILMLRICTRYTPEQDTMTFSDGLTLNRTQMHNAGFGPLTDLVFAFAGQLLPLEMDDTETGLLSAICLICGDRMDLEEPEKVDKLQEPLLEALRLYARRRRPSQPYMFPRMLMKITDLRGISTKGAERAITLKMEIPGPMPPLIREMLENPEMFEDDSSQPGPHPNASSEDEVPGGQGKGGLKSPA
Chain of human Peroxisome Proliferator-activated Receptor alpha (PPARa), PPARA (gene 5465) (Q07869 whole entry, looked up, the tested form may be a part): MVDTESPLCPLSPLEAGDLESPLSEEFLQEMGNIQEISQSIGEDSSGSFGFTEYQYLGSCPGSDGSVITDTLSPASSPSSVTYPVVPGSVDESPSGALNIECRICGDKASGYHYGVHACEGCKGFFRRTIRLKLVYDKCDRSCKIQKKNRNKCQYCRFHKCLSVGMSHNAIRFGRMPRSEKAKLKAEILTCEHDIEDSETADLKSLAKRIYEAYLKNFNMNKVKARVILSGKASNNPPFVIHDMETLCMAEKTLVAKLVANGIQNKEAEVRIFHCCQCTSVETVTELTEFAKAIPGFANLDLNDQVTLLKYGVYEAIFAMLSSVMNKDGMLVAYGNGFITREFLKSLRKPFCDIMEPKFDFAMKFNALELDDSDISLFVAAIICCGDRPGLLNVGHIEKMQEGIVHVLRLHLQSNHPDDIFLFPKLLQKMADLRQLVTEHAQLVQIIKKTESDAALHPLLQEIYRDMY
Chain of Peroxisome proliferator-activated receptor gamma (Homo sapiens) (P37231 whole entry, looked up): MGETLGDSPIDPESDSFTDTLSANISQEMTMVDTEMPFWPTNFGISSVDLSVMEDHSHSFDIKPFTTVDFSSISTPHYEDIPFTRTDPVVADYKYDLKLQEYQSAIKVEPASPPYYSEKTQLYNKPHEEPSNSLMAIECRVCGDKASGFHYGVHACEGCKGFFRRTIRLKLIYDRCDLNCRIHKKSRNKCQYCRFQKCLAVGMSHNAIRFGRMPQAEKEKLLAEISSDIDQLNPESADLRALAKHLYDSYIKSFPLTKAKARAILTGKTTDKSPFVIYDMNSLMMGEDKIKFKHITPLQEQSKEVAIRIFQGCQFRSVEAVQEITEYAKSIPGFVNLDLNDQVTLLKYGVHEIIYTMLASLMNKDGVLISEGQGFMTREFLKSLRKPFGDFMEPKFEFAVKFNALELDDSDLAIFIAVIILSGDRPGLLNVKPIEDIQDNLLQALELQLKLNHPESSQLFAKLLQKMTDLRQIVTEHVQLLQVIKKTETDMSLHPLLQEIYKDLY
Chain of human RAR-related Orphan Receptor beta (RORb), RORB (gene 6096) (Q92753 whole entry, looked up, the tested form may be a part): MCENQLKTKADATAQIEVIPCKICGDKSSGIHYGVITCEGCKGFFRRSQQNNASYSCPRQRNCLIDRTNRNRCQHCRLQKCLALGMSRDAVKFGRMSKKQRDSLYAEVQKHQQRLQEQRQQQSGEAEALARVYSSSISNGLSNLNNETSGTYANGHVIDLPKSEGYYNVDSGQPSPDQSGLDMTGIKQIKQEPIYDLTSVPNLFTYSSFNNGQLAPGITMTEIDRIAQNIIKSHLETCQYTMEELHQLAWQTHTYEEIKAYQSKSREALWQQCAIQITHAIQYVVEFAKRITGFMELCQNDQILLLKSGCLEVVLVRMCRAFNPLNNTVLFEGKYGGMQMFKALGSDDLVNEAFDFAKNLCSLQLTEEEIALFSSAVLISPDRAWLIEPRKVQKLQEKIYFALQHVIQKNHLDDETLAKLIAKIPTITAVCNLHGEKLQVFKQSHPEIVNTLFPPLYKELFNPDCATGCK
Chain of human Retinoic Acid Receptor beta (RARb), RARB (gene 5915) (P10826 whole entry, looked up): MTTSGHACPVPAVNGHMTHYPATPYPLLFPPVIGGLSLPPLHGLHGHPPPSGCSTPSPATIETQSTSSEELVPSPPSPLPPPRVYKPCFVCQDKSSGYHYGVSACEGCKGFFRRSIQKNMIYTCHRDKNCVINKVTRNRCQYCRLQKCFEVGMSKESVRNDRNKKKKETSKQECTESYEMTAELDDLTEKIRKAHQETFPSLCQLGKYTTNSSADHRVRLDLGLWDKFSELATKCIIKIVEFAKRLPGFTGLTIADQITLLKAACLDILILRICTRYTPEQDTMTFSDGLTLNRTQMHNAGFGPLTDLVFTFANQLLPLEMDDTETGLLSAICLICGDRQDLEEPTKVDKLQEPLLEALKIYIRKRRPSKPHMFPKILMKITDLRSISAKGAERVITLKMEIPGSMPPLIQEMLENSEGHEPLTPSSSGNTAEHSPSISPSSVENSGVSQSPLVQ
Chain of Retinoic acid receptor alpha (Homo sapiens) (P10276 whole entry, looked up, the tested form may be a part): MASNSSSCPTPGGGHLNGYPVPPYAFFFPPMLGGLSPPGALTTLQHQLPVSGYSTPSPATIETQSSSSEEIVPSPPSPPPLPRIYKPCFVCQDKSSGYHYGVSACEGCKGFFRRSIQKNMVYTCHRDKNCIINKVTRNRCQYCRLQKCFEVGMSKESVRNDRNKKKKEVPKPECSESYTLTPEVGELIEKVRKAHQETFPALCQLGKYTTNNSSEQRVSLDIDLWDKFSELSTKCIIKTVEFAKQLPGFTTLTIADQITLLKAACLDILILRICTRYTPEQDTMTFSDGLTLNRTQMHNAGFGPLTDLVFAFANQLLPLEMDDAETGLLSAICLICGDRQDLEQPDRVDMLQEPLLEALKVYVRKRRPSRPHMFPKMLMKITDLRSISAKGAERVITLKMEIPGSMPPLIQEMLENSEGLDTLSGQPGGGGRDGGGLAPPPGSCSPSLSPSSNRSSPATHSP
Chain of Nuclear receptor subfamily 1 group I member 2 (Homo sapiens) (O75469 whole entry, looked up, the tested form may be a part): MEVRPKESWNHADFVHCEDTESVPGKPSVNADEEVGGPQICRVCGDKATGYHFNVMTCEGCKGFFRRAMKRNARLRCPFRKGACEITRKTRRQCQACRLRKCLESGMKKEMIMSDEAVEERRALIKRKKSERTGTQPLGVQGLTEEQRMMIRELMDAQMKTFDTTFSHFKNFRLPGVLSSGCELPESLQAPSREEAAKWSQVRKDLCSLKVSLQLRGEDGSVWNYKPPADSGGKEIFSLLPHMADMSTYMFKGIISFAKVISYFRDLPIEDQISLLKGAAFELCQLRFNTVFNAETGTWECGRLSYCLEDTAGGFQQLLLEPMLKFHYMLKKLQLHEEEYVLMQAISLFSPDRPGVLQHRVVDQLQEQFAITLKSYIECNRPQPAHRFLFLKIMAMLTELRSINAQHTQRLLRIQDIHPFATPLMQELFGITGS

Sc1ccccc1
active: [3] 66 µM
inactive: [1] | [2] | [3] | [4] | [5] | [6] | [7] | [8] | [9] | [10] | [11]

Cc1ccccc1O
not listed: [9] | [14] | [15] | [17]
inactive: all other assays above

Nn1cnnc1
not listed: [9] | [11] | [16] | [17] | [18] | [20]
inactive: all other assays above

ClC1=C(Cl)[C@]2(Cl)[C@@H]3[C@@H](Cl)[C@H]4O[C@H]4[C@@H]3C1(Cl)C2(Cl)Cl
active: [3] 28.4 µM | [4] 60 µM | [12] 100 µM | [10] 11.2 µM | [11] 4.39 µM
not listed: [8] | [14] | [15] | [17] | [19]
inactive: all other assays above

CCCCCCCCCc1ccc(O)cc1
inactive: [1] | [2] | [4] | [12] | [9] | [14] | [20] | [11] | [16] | [17] | [18]
active: [1] 69 µM | [2] 68.8 µM | [3] 11.1 µM and 26.6 µM and 14.3 µM | [5] 16.1 µM | [6] 15.5 µM | [13] 13.8 µM | [7] 15.2 µM | [8] 33.4 µM and 21.6 µM and 16.9 µM | [9] 25.5 µM and 33.4 µM | [10] 11.2 µM | [15] 33.4 µM and 25.1 µM and 9.23 µM | [11] 21.2 µM

CCC(C)(c1ccc(O)cc1)c1ccc(O)cc1
active: [2] 44.8 µM | [3] 20 µM and 15.3 µM and 9.27 µM | [4] 53 µM and 45.7 µM and 9.52 µM | [12] 53.6 µM and 33.4 µM and 45.8 µM | [6] 32.8 µM | [10] 26.8 µM | [15] 46.1 µM | [11] 2.52 µM [middle of 4 runs]
inactive: [1] | [2] | [3] | [4] | [12] | [5] | [13] | [7] | [8] | [15] | [17] | [18]

COS(=O)(=O)OC
not listed: [11] | [13] | [14] | [15] | [16] | [20]
inactive: all other assays above

c1cc2ccc3cccc4ccc(c1)c2c34
active: [5] 5.47 µM
not listed: [8] | [17] | [19]
inactive: all other assays above

Oc1ccc(C(c2ccc(O)cc2)(C(F)(F)F)C(F)(F)F)cc1
active: [1] 20.3 µM | [3] 11.1 µM [middle of 4 runs] | [4] 16.3 µM and 16.7 µM and 18.1 µM | [12] 16.9 µM | [5] 35 µM | [6] 21.9 µM | [13] 33.6 µM | [7] 34.8 µM | [10] 12.8 µM | [11] 6 µM [middle of 4 runs]
inactive: [1] | [2] | [4] | [12] | [9] | [15] | [17] | [18]

O=C(NC(=O)c1c(F)cccc1F)Nc1cc(Cl)c(OC(F)(F)C(F)F)c(Cl)c1
active: [5] 1.03 µM
not listed: [13] | [14] | [17]
inactive: all other assays above

CC(c1ccc(O)cc1)(c1ccc(O)cc1)c1ccc(O)cc1
active: [2] 18.9 µM | [3] 19.6 µM | [4] 11.1 µM | [12] 11.1 µM | [6] 32.6 µM | [13] 29.8 µM | [7] 31.4 µM | [10] 28 µM | [11] 2.93 µM
inactive: [1] | [5] | [9] | [19] | [15] | [18]
